The results in this text go back to PubChem BioAssay (EPA / NIEHS).

Molecules are shown by their SMILES. Calls of active or inactive are those of the source. Rule for the calls: active = hit-call score of the fitted dose curve at least 0.9, where 1 is the maximum; inactive = score below 0.9.

Common to all, as to conditions: mRNA level, 48 h; actives raise or lower the signal
Read-out in assay [1]: Bcl-2 (BID) gene, BID (gene 637)
Put plainly: LTEA_HepaRG_BID: Life Technologies and Expression Analysis (LTEA) Assay for Bcl-2 (BID) gene using HepaRG (AID 2283476). In a few lines: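 Gene expression by qRT-PCR in HepaRG cells after 48 h exposure, duplicate wells, eight half-log concentrations topping at 100 uM in 0.5% DMSO. Normalized to ACTB, GAPDH, POLR2A; bidirectional fitting relative to DMSO.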

Read-out in assay [2]: Caspase-3 (Homo sapiens) (UniProt P42574)
Put plainly: LTEA_HepaRG_CASP3: Life Technologies and Expression Analysis (LTEA) Assay for cysteine-aspartic acid protease (CASP3) using HepaRG (AID 2283477). In outline:
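In HepaRG liver cells dosed for 48 h at up to 100 uM (eight-point, duplicate), CASP3 expression changes are scored by qRT-PCR. Activity is fitted in both directions with 0.5% DMSO as baseline.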

Read-out in assay [3]: Cytochrome P450 (CYP24A1), CYP24A1 (gene 1591)
In words: LTEA_HepaRG_CYP24A1: Life Technologies and Expression Analysis (LTEA) Assay for Cytochrome P450 (CYP24A1) using HepaRG (AID 2283478). In a few lines:
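Human liver HepaRG cultures receive each chemical for 48 h across an eight-point half-log series topping at 100 uM in 0.5% DMSO. Induction or suppression of CYP24A1 mRNA is scored relative to vehicle after housekeeping-gene normalization.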

Read-out in assay [4]: Cytochrome P450 (CYP1A2), CYP1A2 (gene 1544)
Put plainly: LTEA_HepaRG_CYP1A2: Life Technologies and Expression Analysis (LTEA) Assay for Cytochrome P450 (CYP1A2) using HepaRG (AID 2283479). In a few lines: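 Assesses CYP1A2 mRNA in human HepaRG liver cells after 48 h chemical exposure at up to 100 uM. Values come from qRT-PCR with bidirectional curve fitting relative to DMSO.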

Read-out in assay [5]: cysteine-aspartic acid protease (CASP8), CASP8 (gene 841)
Put plainly: LTEA_HepaRG_CASP8: Life Technologies and Expression Analysis (LTEA) Assay for cysteine-aspartic acid protease (CASP8) using HepaRG (AID 2283480). In a few lines: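 Differentiated HepaRG cells in serum-free induction medium, 48 h exposure, eight-point half-log series from 100 uM in 0.5% DMSO, duplicates. CASP8 mRNA by qRT-PCR, normalized to ACTB, GAPDH, POLR2A; bidirectional fit versus DMSO.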

Read-out in assay [6]: Cytochrome P450 (CYP2B6), CYP2B6 (gene 1555)
In words: LTEA_HepaRG_CYP2B6: Life Technologies and Expression Analysis (LTEA) Assay for Cytochrome P450 (CYP2B6) using HepaRG (AID 2283481). In a few lines:
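Using 48 h treatment of HepaRG cells in serum-free induction medium, concentrations spanned half-log steps from 100 uM in 0.5% DMSO vehicle. CYP2B6 mRNA induction or loss is scored by qRT-PCR against DMSO.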

Read-out in assay [7]: Cytochrome P450 2C19 (Homo sapiens) (UniProt P33261)
Put plainly: LTEA_HepaRG_CYP2C19: Life Technologies and Expression Analysis (LTEA) Assay for CYP2C19 using HepaRG (AID 2283482). In a few lines: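 Human HepaRG liver cells received test chemicals for 48 h (highest 100 uM, half-log dilutions in 0.5% DMSO). CYP2C19 mRNA induction or loss is read by multiplexed qRT-PCR and fitted in both directions versus vehicle.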

Read-out in assay [8]: CYP2C8 (gene 1558)
In words: LTEA_HepaRG_CYP2C8: Life Technologies and Expression Analysis (LTEA) Assay for CYP2C8 using HepaRG (AID 2283483). In outline: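 Differentiated HepaRG cells in serum-free induction medium exposed 48 h in duplicate to 8 half-log concentrations from 100 uM in 0.5% DMSO. CYP2C8 mRNA by qRT-PCR normalized to ACTB, GAPDH, POLR2A; bidirectional fit versus DMSO.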

Read-out in assay [9]: CYP2C9 (gene 1559)
In words: LTEA_HepaRG_CYP2C9: Life Technologies and Expression Analysis (LTEA) Assay for CYP2C9 using HepaRG (AID 2283484). In outline: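 Differentiated human HepaRG cells in serum-free induction medium were exposed 48 h to chemicals in 8-point half-log series from 100 uM (0.5% DMSO), in duplicate. CYP2C9 mRNA was measured by qRT-PCR, normalized to ACTB/GAPDH/POLR2A, with bidirectional fitting versus DMSO.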

Read-out in assay [10]: CYP2E1 (gene 1571)
In words: LTEA_HepaRG_CYP2E1: Life Technologies and Expression Analysis (LTEA) Assay for CYP2E1 using HepaRG (AID 2283485). In a few lines: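 HepaRG cells, plated 48 h, then exposed 48 h in serum-free induction medium to eight half-log concentrations from 100 uM in 0.5% DMSO, duplicate. CYP2E1 mRNA by qRT-PCR, normalized to ACTB/GAPDH/POLR2A; bidirectional fit versus DMSO.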

Read-out in assay [11]: CYP4A11 (gene 1579)
In words: LTEA_HepaRG_CYP4A11: Life Technologies and Expression Analysis (LTEA) Assay for CYP4A11 using HepaRG (AID 2283486). In outline: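 Readout is CYP4A11 mRNA induction or suppression (qRT-PCR, ACTB/GAPDH/POLR2A normalization) in human HepaRG cells after 48 h chemical treatment, concentrations to 100 uM in 0.5% DMSO, fitted bidirectionally against vehicle.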

Read-out in assay [12]: Cytochrome P450 3A4 (Homo sapiens) (UniProt P08684)
In words: LTEA_HepaRG_CYP3A4: Life Technologies and Expression Analysis (LTEA) Assay for CYP3A4 using HepaRG (AID 2283487). In outline: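 In a human hepatic line (HepaRG), duplicate wells were treated 48 h with up to 100 uM chemical in half-log dilutions. Endpoint: CYP3A4 mRNA induction or loss relative to 0.5% DMSO vehicle, by qRT-PCR.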

Read-out in assay [13]: DNA damage-inducible transcript 3 (DDIT3), DDIT3 (gene 1649)
Put plainly: LTEA_HepaRG_DDIT3: Life Technologies and Expression Analysis (LTEA) Assay for DNA damage-inducible transcript 3 (DDIT3) using HepaRG (AID 2283488). In a few lines:
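HepaRG cells, 48 h after plating, exposed 48 h in serum-free induction medium to 8 half-log concentrations up to 100 uM in 0.5% DMSO, in duplicate. DDIT3 mRNA measured by TaqMan qRT-PCR, normalized to ACTB, GAPDH and POLR2A. Fitted bidirectionally against DMSO.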

Read-out in assay [14]: Pro-epidermal growth factor (Homo sapiens) (UniProt P01133)
Put plainly: LTEA_HepaRG_EGF: Life Technologies and Expression Analysis (LTEA) Assay for Epidermal growth factor (EGF) using HepaRG (AID 2283489). In a few lines:
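EGF expression changes in human HepaRG cells are scored by bidirectional fitting relative to 0.5% DMSO controls. Chemicals are tested at eight half-log concentrations up to 100 uM for 48 h in serum-free induction medium.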

Read-out in assay [15]: Ezrin (EZR), EZR (gene 7430)
Put plainly: LTEA_HepaRG_EZR: Life Technologies and Expression Analysis (LTEA) Assay for Ezrin (EZR) using HepaRG (AID 2283491). In outline:
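Gain or loss of EZR mRNA is scored relative to 0.5% DMSO in human HepaRG cultures treated 48 h with test chemicals in duplicate, eight half-log concentrations from 100 uM.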

Read-out in assay [16]: CYP3A5 (gene 1577)
Put plainly: LTEA_HepaRG_CYP3A5: Life Technologies and Expression Analysis (LTEA) Assay for CYP3A5 using HepaRG (AID 2283493). In outline: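 HepaRG cells, plated 48 h then in serum-free induction medium, dosed in duplicate for 48 h with eight half-log concentrations up to 100 uM in 0.5% DMSO. Gene mRNA by Fluidigm TaqMan qRT-PCR, normalized to ACTB, GAPDH, POLR2A.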

Read-out in assay [17]: Fatty Acid-Binding Protein 1 (FABP1), FABP1 (gene 2168)
Put plainly: LTEA_HepaRG_FABP1: Life Technologies and Expression Analysis (LTEA) Assay for Fatty Acid-Binding Protein 1 (FABP1) using HepaRG (AID 2283494). In outline:
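Differentiated human HepaRG cells exposed 48 h in serum-free induction medium to eight half-log concentrations up to 100 uM (0.5% DMSO), duplicate. FABP1 mRNA by qRT-PCR, normalised to ACTB, GAPDH, POLR2A; bidirectional fitting against DMSO.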

Read-out in assay [18]: Cytochrome P450 4A22 (Homo sapiens) (UniProt Q5TCH4)
In words: LTEA_HepaRG_CYP4A22: Life Technologies and Expression Analysis (LTEA) Assay for Cytochrome P450 4A22 (CYP4A22) using HepaRG (AID 2283495). In a few lines:
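Cryopreserved HepaRG cells, plated and cultured 48 h, then switched to serum-free induction medium and treated 48 h (duplicates, up to 100 uM, half-log steps, 0.5% DMSO). Expression change of CYP4A22 was fitted bidirectionally against vehicle.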

Read-out in assay [19]: Early growth response protein 1 (EGR1) transcription factor, EGR1 (gene 1958)
In words: LTEA_HepaRG_EGR1: Life Technologies and Expression Analysis (LTEA) Assay for Early growth response protein 1 (EGR1) transcription factor using HepaRG (AID 2283490). In outline: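 Differentiated HepaRG cells in serum-free induction medium exposed 48 hours, duplicate, to 8 half-log concentrations up to 100 uM in 0.5% DMSO. EGR1 mRNA measured by TaqMan qRT-PCR, normalized to ACTB, GAPDH, POLR2A; bidirectional fit versus DMSO.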

Read-out in assay [20]: Cytochrome P450 3A7 (Homo sapiens) (UniProt P24462)
Put plainly: LTEA_HepaRG_CYP3A7: Life Technologies and Expression Analysis (LTEA) Assay for CYP3A7 using HepaRG (AID 2283492). In outline:
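Cells were thawed, plated, cultured 48 h, then treated for a further 48 h with chemicals (eight-point half-log series from 100 uM, 0.5% DMSO). RNA was isolated and CYP3A7 expression quantified by qRT-PCR normalised to ACTB, GAPDH and POLR2A.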

Cytochrome P450 2C19 (Homo sapiens), sequence (P33261 whole entry, looked up): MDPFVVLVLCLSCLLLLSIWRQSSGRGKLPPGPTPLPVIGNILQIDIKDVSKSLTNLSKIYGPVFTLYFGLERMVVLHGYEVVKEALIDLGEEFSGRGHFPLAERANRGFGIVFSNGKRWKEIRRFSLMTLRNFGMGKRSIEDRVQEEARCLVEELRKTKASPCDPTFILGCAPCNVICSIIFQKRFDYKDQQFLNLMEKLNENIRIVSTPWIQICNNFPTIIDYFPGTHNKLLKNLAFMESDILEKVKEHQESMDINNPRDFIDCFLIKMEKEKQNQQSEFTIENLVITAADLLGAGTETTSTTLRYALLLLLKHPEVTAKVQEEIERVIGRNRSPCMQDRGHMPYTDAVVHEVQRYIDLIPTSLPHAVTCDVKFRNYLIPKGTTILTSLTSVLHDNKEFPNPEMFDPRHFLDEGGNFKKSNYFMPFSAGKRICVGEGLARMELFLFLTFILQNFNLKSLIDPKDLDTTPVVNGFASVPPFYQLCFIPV
Caspase-3 (Homo sapiens), sequence (P42574 whole entry, looked up): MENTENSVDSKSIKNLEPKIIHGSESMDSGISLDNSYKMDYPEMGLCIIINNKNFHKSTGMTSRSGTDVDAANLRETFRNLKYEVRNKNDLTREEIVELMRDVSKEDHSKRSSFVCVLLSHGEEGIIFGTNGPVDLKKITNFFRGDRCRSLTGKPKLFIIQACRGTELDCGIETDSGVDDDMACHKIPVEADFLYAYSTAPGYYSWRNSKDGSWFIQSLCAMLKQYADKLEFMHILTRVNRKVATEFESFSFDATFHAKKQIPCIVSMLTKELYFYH
Cytochrome P450 3A4 (Homo sapiens), sequence (P08684 whole entry, looked up): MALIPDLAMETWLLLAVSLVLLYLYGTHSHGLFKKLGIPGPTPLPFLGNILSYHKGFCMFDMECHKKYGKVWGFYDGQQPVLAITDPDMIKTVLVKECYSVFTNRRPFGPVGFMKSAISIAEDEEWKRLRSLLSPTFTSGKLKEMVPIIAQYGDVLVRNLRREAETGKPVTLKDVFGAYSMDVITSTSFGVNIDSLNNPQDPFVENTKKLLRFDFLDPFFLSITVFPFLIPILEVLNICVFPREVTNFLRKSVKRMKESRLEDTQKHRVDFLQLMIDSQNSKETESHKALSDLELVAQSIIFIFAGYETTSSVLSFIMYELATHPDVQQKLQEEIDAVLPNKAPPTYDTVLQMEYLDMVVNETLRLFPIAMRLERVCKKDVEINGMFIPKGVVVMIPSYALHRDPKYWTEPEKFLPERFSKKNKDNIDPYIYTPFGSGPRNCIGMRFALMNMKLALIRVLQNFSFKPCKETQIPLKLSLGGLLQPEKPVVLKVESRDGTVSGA
Cytochrome P450 3A7 (Homo sapiens), sequence (P24462 whole entry, looked up): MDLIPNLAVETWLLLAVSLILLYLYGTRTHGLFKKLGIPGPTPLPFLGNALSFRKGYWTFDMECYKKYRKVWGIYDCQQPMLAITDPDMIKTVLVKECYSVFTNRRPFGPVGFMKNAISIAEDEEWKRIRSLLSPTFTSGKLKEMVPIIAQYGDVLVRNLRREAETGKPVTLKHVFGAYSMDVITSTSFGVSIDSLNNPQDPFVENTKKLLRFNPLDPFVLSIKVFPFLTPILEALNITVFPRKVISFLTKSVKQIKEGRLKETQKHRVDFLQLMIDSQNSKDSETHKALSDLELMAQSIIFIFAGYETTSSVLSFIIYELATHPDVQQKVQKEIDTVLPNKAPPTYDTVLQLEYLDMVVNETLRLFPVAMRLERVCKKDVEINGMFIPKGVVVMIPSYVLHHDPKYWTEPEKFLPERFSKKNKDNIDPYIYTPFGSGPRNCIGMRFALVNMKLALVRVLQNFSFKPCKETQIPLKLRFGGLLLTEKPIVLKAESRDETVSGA

For the compound `Nc1c(Cl)c(F)nc(OCC(=O)O)c1Cl`, the compound was called inactive in assay [1], in [2], in assay [3], in assay [4], in assay [5] and in [6]. In addition, the compound was called inactive in assay [7], in [8], in assay [9], in assay [10], in assay [11] and in assay [12]. Further, the outcome in assay [13], in assay [14], in assay [15], in assay [16], in assay [17] and in assay [18] was inactive.
Consider `CCC(C)n1c(=O)[nH]c(C)c(Br)c1=O` (configuration not stated), for which the result in [1], in [2], in assay [3], in assay [5], in [7] and in assay [9] was inactive. The result in assay [12], in [14], in assay [19], in [15] and in assay [20] was inactive. Also, the AC50 is 8.92 µM (active) in [4]; 1.19 µM (active) in assay [6]; 50 µM (active) in assay [8]; 20.6 µM (active) in assay [10]; 13.5 µM (active) in [11]; 20.4 µM (active) in assay [16]. Besides, the figures for the AC50 in [17] and in assay [18] were 24.6 µM (active) and 7.06 µM (active), respectively.
`CC1(C)CCC(=Cc2ccc(Cl)cc2)C1(O)Cn1cncn1` (configuration not stated): the result in assay [1], in assay [2], in [3], in assay [5], in assay [9] and in assay [13] was inactive. The compound was called inactive in assay [14], in assay [19], in assay [15] and in [16]. In addition, the AC50 was 23.3 µM (active) in assay [4]; 2.72 µM (active) in assay [6]; 5.03 µM (active) in assay [7]; 12.6 µM (active) in assay [8]; 27.1 µM (active) in assay [10]; 27.8 µM (active) in [11]. Further, the AC50 in assay [17] was 4.41 µM (active); in assay [18] it was 14.6 µM (active).
Take `COc1cc(Cl)c(OC)cc1Cl`: the compound was classed as inactive in assay [1], in [2], in assay [5], in assay [8], in assay [9] and in [10]. Also, the outcome in assay [11], in [12], in [13], in assay [14], in assay [15] and in assay [16] was inactive. Moreover, the call in assay [17] and in [18] was inactive. For the same compound, the AC50 is 50 µM (active) in assay [4], 1.23 µM (active) in assay [6] and 8.31 µM (active) in assay [20].
